Test results from PubChem BioAssay AID743446 (Broad Institute, 2014).
Entries with a potency or affinity are not part of this list. Values without a mark were called inactive. How the calls were made is not given here.

experiment: viability loss in HEK293 cells – cell-based, plate reader, cherry-picked samples, cytotoxicity control, dose response (AID 743446); details: active compounds read low; at 26 µM unless noted

Going from `COc1ccccc1N/C=C/c1onc(C)c1[N+](=O)[O-]` to `Cc1ccsc1/C=N/Nc1cccc(C(=O)O)c1`, the max activity rises from -8.08% [at 0.8 µM] to 25.6% [at 0.8 µM].

With `C[C@H](CO)N1C[C@H](C)[C@H](CN(C)Cc2ccncc2)Oc2ncc(C#CCC3CCCCC3)cc2C1=O` the max activity was 18.1% [at 3 µM].

Compared with `Cc1cnc(NC(=O)COc2ccccc2Cl)s1`, `COCCn1c(C)cc(C(=O)CSc2nc3ccccc3s2)c1C` is lower in max activity: 11.6% for the first, -17.4% for the second.

Compared with `CC1(c2ccccc2Cl)NC(=O)N(CC(=O)N2CCc3ccccc32)C1=O` (configuration not stated), `CC(=O)c1c(C)[nH]c(C(=O)CN2C(=O)NC(C)(c3ccc(C)cc3)C2=O)c1C` (configuration not stated) is lower in max activity: 40.9% for the first, 39.5% for the second.

Going from `Cc1cc(C)n2c(Nc3ccc4c(c3)OCCO4)c(-c3cc4ccccc4o3)nc2n1` to `Cc1ccc2nc(-c3ccc(NC(=O)C4CCCO4)cc3)[nH]c2c1` (configuration not stated), the max activity falls from 52.8% to 41.8%.

In the case of `Cc1ccc(-c2nc(-c3ccncc3)no2)cc1C`, the max activity was -14.8%.

Compared with `Cn1nnnc1SCC(=O)N1CCN(C(=O)c2ccco2)CC1`, `O=C(Nc1ccc(N2CCN(C(=O)c3ccc(Cl)cc3)CC2)cc1)c1cc2ccccc2o1` is higher in max activity: -12.8% [at 0.05 µM] for the first, 21.1% [at 0.05 µM] for the second.

For `CO[C@@H]1CN(C)C(=O)c2cc(NC(C)=O)ccc2OC[C@@H](C)N(Cc2ccc(F)cc2)C[C@@H]1C`, the max activity was 59.8% [at 0.05 µM].

First: COc1ccc(/C=C/C(=O)Nc2ccccc2C(=O)O)cc1OC
Second: Cc1ccc(-n2cc(CN(C)Cc3nccn3C)c(-c3cccc(C)c3)n2)cc1
The max activity of the first is lower: 13.2% [at 1.6 µM] for the first, 22.6% [at 1.6 µM] for the second.

Compared with `Cc1cc(C(=O)COC(=O)C2CC2)c(C)n1-c1ccc(F)cc1`, `N#C[C@@H]1[C@H](c2ccc(C#CC3CCCCC3)cc2)[C@@H](CO)N1S(=O)(=O)c1ccccc1` is higher in max activity: 9.72% [at 12 µM] for the first, 39.8% [at 12 µM] for the second.

First: Cc1ccccc1C(=O)Nc1nnc(-c2ccco2)s1
Second: CSc1nnc(NC(=O)c2ccc3c(c2)OCO3)s1
The max activity of the first is lower: -13.7% [at 12 µM] for the first, -9.38% [at 12 µM] for the second.

Compared with `Cc1ccc(S(=O)(=O)Nc2ccc3c(c2)C(=O)N([C@H](C)CO)C[C@@H](C)[C@H](CN(C)S(=O)(=O)c2cccs2)OCCCC[C@@H](C)O3)cc1`, `C[C@H](CO)N1C[C@H](C)[C@H](CN(C)C(=O)Nc2cccc3ccccc23)OCCCC[C@H](C)Oc2ccc(NC(=O)C3CCCCC3)cc2C1=O` is higher in max activity: -17.3% [at 12 µM] for the first, 31.6% [at 12 µM] for the second.

Compound `COc1ccc(S(=O)(=O)N2CCN(C(=O)c3ccc(C)o3)CC2)cc1` has a max activity of 29.4% [at 0.195 µM].

Going from `Cc1ccc2nc(-c3ccc(NC(=O)c4cccnc4)cc3)oc2c1` to `C[C@@H]1CN([C@@H](C)CO)C(=O)c2cc(NS(C)(=O)=O)ccc2O[C@@H](C)CCCCO[C@@H]1CN(C)Cc1ccc(C(F)(F)F)cc1`, the max activity rises from -17.1% [at 0.1 µM] to -12.9% [at 0.1 µM].

Going from `O=C(O)c1cccc(N/N=C/c2cccs2)c1` to `Nc1nccc(-c2cc(-c3ccc(Cl)cc3Cl)no2)n1`, the max activity falls from 58.2% [at 6 µM] to 47.2% [at 6 µM].

With `O=C(NCc1ccco1)c1cc(NS(=O)(=O)c2cccc([N+](=O)[O-])c2)ccc1O` the max activity was 40.6% [at 0.38 µM].
